The source of these data is PubChem BioAssay (NCATS).

The nature of test [1]: Quantitative High-Throughput drug screen in 47 multiple myeloma cell lines against the NCATS MIPE library collection: XG1_PLB cell viability assay (AID 1919866). Further: nearly all actives have a fitted effect of over 35% in size. The gist of the method: (§1)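 ATP-based luminescence (CellTiter-Glo, 5 min RT incubation) quantified surviving cells following two days' treatment with MIPE 4.0 agents at 37 °C, 5% CO2.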
A short description of test [2]: Quantitative High-Throughput drug screen in 47 multiple myeloma cell lines against the NCATS MIPE library collection: PE2_PLB cell viability assay (AID 1919869). Further: nearly all actives have a fitted effect of over 35% in size. The gist of the method: as §1
The nature of test [3]: Quantitative High-Throughput drug screen in 47 multiple myeloma cell lines against the NCATS MIPE library collection: RPMI8226_ATCC cell viability assay (AID 1919871). Further: nearly all actives have a fitted effect of over 30% in size. In short, it runs like this: as §1
Test [4] in a line: Quantitative High-Throughput drug screen in 47 multiple myeloma cell lines against the NCATS MIPE library collection: OPM2_DSMZ cell viability assay (AID 1919872). Further: nearly all actives have a fitted effect of over 30% in size. In short, it runs like this: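 Inhibition of cell viability is measured here. Each line was plated at 500 cells per well, treated with MIPE 4.0 drugs, kept 48 hours at 37C, then assayed for ATP content by CellTiter-Glo luminescence.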

Test [5] is described as follows: Quantitative High-Throughput drug screen in 47 multiple myeloma cell lines against the NCATS MIPE library collection: VP6_DJ cell viability assay (AID 1919867). Further: nearly all actives have a fitted effect of over 40% in size. The gist of the method:
as §1

A short description of test [6]: Quantitative High-Throughput drug screen in 47 multiple myeloma cell lines against the NCATS MIPE library collection: PCM6_Riken cell viability assay (AID 1919870). Further: nearly all actives have a fitted effect of over 30% in size. The gist of the method: as §1
Test [7] can be described thus: Quantitative High-Throughput drug screen in 47 multiple myeloma cell lines against the NCATS MIPE library collection: KMS11_JCRBsus cell viability assay (AID 1919873). Further: nearly all actives have a fitted effect of over 50% in size. The gist of the method:
as §1

A short description of test [8]: Quantitative High-Throughput drug screen in 47 multiple myeloma cell lines against the NCATS MIPE library collection: KMS28BM_JCRB cell viability assay (AID 1919874). Further: nearly all actives have a fitted effect of over 35% in size. The gist of the method: as §1

Inconclusive results are not listed. Calls of active or inactive are those of the source. The call rests on the fitted dose curve; in most records, active means well fitted cell-killing curve with a large enough effect; inconclusive means small, poorly fitted or top-dose-only effect, or effect the other way; inactive means no such curve, though single readings can be large or run the other way.
Potency means the concentration at half of the fitted maximal effect.

Consider `O=C(Oc1ccc([N+](=O)[O-])cc1)N1CCN(Cc2cccc(Oc3ccccc3)c2)CC1`, for which, in test [1], the Potency is 20.9 µM (active). The Potency entry in test [2], in test [3] and in test [4] was “inactive” in each case.
As for `C[C@]12CC[C@H]3[C@@H](CCC4=CC(=O)CC[C@@]43C)[C@H]1CC[C@H]2OC(=O)CCC1CCCC1`, the Potency entry in test [1], in test [5], in test [6], in test [4], in test [7] and in test [8] was “inactive” in each case.
As for `O=C(O)CNC(=O)c1c(O)c2ccccc2n(Cc2ccccc2)c1=O`, the Potency entry in test [1], in test [2], in test [6], in test [7] and in test [8] was “inactive” in each case.
Regarding `CCNC(=O)CC1N=C(c2ccc(Cl)cc2)c2cc(OC)ccc2-n2c(C)nnc21` (stereo not drawn), the Potency is 5.9 µM (active) in test [1]; 16.6 µM (active) in test [5]; 23.5 µM (active) in test [6]; 4.69 µM (active) in test [3]; 16.6 µM (active) in test [4]; 18.7 µM (active) in test [7]. Also, the Potency in test [8] was 18.7 µM (active).
Regarding `Cc1c(N)nc([C@H](CC(N)=O)NC[C@@H](N)C(N)=O)nc1C(=O)N[C@H](C(=O)N[C@@H](C)[C@H](O)[C@@H](C)C(=O)N[C@@H](C(=O)NCCc1nc(-c2nc(C(=O)NCCC[S+](C)C)cs2)cs1)[C@@H](C)O)C(O[C@H]1O[C@H](CO)[C@H](O)[C@@H](O)[C@@H]1O[C@H]1O[C@H](CO)[C@@H](O)[C@H](OC(N)=O)[C@H]1O)c1cnc[nH]1` (stereo partly drawn), the Potency in test [1] is 0.209 µM (active); in test [5], 16.6 µM (active); in test [4] it was 2.35 µM (active); in test [8], 7.43 µM (active). For the same molecule, the Potency entry in test [6], in test [3] and in test [7] was “inactive” each time.
Take `CCc1c(C(=O)C(N)=O)c2c(OCC(=O)O)cccc2n1Cc1ccccc1`: the Potency result in test [1], in test [2], in test [6], in test [3], in test [4] and in test [7] was “inactive” each time. Also, in test [8], the Potency result is “inactive”.
As to `Oc1ccc2c3c1O[C@H]1c4[nH]c5c(c4C[C@@]4(O)[C@@H](C2)N(CC2CC2)CC[C@]314)C[C@@]1(O)[C@H]2Cc3ccc(O)c4c3[C@@]1(CCN2CC1CC1)[C@H]5O4`, the Potency entry in test [1], in test [2], in test [6], in test [3], in test [4] and in test [7] was “inactive” in each case. For the same molecule, the Potency result in test [8] was “inactive”.
Consider `CCOC(=O)Nc1ccc(NCc2ccc(F)cc2)cc1N`, for which the Potency in test [1] is 13.2 µM (active); in test [5], 20.9 µM (active). The Potency entry in test [2], in test [4] and in test [7] was “inactive” in each case.
Consider `C[C@]12CC[C@H](O)CC1=CC[C@H]1[C@H]3CCC(=O)[C@@]3(C)CC[C@@H]12`, for which the Potency in test [1] was 7.43 µM (active); in test [6], 16.6 µM (active); in test [7] it was 23.5 µM (active). The Potency result in test [2] and in test [4] was “inactive” each time.
As for `O=S(=O)(CC1CS1)c1ccc(Oc2ccccc2)cc1` (stereo not drawn), the Potency in test [1] is 14.8 µM (active); in test [2], 16.6 µM (active); in test [6], 23.5 µM (active); in test [7], 26.4 µM (active).
On to `C1=C2CCCN[C@H]2[C@@H]2C[C@H]1[C@@H]1CCCCN1C2`, for which the Potency entry in test [1], in test [2], in test [6], in test [3], in test [4] and in test [7] was “inactive” in each case. In addition, the Potency entry in test [8] is “inactive”.
On to `COc1cc2cc(c1Cl)N(C)C(=O)C[C@H](OC(=O)C(C)C)[C@]1(C)O[C@H]1[C@H](C)[C@@H]1C[C@@](O)(NC(=O)O1)[C@H](OC)C=CC=C(C)C2`, for which the Potency result in test [1], in test [2], in test [6], in test [3], in test [4] and in test [7] was “inactive” in each case. Besides, the Potency entry in test [8] is “inactive”.
As to `Clc1ccccc1C(c1ccccc1)(c1ccccc1)n1cccn1`, the Potency entry in test [1] and in test [2] was “inactive” in each case. Moreover, the Potency in test [3] is 20.9 µM (active).
On to `CC1=NN=C(c2ccc(N)cc2)c2cc3c(cc2C1)OCO3`, for which the Potency result in test [1], in test [2], in test [6], in test [3], in test [4] and in test [7] was “inactive” each time. The Potency entry in test [8] is “inactive”.
On to `C[C@]12Cc3cn[nH]c3C[C@@H]1CC[C@@H]1[C@H]2CC[C@@]2(C)[C@H]1CC[C@]2(C)O`, for which the Potency entry in test [1], in test [2], in test [6], in test [4] and in test [8] was “inactive” throughout.
Take `C#CC1(O)CCC2C3CCC4=CC(=O)CCC4(C)C3CCC21C` (stereo not drawn): the Potency entry in test [1], in test [5], in test [2], in test [4] and in test [7] was “inactive” throughout. The Potency in test [8] is 18.7 µM (active).
`CN(C)NC(=O)CCC(=O)O`: the Potency in test [1] was 26.4 µM (active); in test [5] it was 16.6 µM (active); in test [6] it was 20.9 µM (active). In addition, the Potency result in test [3], in test [4] and in test [7] was “inactive” throughout.
Turning to `CN[C@@H]1Cc2cccc3[nH]c(=O)n(c23)C1`, the Potency result in test [1], in test [2], in test [6], in test [3], in test [4] and in test [7] was “inactive” in each case. For the same molecule, in test [8], the Potency entry was “inactive”.
Consider `CCN1C[C@]2(OC(=O)c3ccccc3NC(C)=O)CC[C@H](OC)[C@@]34[C@H]5CC6[C@@H](OC)C[C@](O)(C(C[C@@H]23)[C@@H]14)[C@@]5(O)[C@@H]6OC`, for which the Potency result in test [1], in test [2], in test [6], in test [3], in test [4] and in test [7] was “inactive” each time. Moreover, the Potency result in test [8] is “inactive”.
As for `C[C@]12COC(=O)C[C@@H]1CC[C@@H]1[C@H]2CC[C@@]2(C)[C@H]1CC[C@]2(C)O`, the Potency result in test [1], in test [2], in test [3], in test [4], in test [7] and in test [8] was “inactive” throughout.
